{"source": "PubChem BioAssay (NCATS)", "note": "Records with an inconclusive call do not appear. The source made the active and inactive calls. Calls follow the shape of the dose curve; as a rule, active = well fitted curve in the direction sought with a large enough effect; inconclusive = small, poorly fitted or top-dose-only effect, or another doubt; inactive = no such curve, though single readings can be large; an effect the other way counts as inactive or inconclusive.", "data": [{"system": "not listed separately", "assay": "qHTS for Inhibitors of the Aldehyde Dehydrogenase Family (ALDH1A2, ALDH1A3, ALDH2, ALDH3A1) (AID 2061307); also: nearly all actives have a fitted effect of over 50% in size; as to Potency: test system not described further here; potency is read from the fitted curve at half-maximal effect; as to activity change, negative = inhibition: % is scaled to controls: 0 for no effect and ±100 for the full control effect", "details": "ALDH inhibition qHTS; series mostly up to 50.3 µM; activity change, negative = inhibition: at the top concentration", "values": [{"compound": "COc1ccc(C2Nc3ccccc3C(=O)N2Cc2ccccc2C(F)(F)F)cc1COc1ccc(NC(C)=O)cc1", "note": "(stereo not given)", "Potency": "2.25 µM (active)"}, {"compound": "COc1ccc(C2Nc3ccccc3C(=O)N2Cc2cccc(C(F)(F)F)c2)cc1COc1ccc(NC(C)=O)cc1", "note": "(stereo not given)", "Potency": "4 µM (active)"}, {"compound": "COc1ccc(C2=Nn3c(nnc3-c3ccccc3C)SC2)cc1", "activity change, negative = inhibition": "1.99% (inactive)"}, {"compound": "CNc1oc(-c2cccc(-c3ccccc3)c2)nc1C#N", "Potency": "17.8 µM (active)"}, {"compound": "O=C(O)c1cccc(-c2noc(-c3cccc(Cl)c3)n2)c1", "Potency": "0.381 µM (active)"}, {"compound": "O=[N+]([O-])c1ccc(CNc2ccc([S+](=O)([O-])Nc3nccs3)cc2)c(O)c1", "activity change, negative = inhibition": "-23.3% (inactive)"}, {"compound": "Nc1nnc(-c2cccc3ccccc23)o1", "activity change, negative = inhibition": "3.31% (inactive)"}, {"compound": "O=C1c2ccccc2C(=O)N1c1ncccc1O", "activity change, negative = inhibition": "-22.2% (inactive)"}, {"compound": "O=C(Nc1ccc2c(c1)CCC2)Nc1nnc(-c2ccncc2)s1", "activity change, negative = inhibition": "-23.1% (inactive)"}, {"compound": "COc1cccc(C2c3c(ncn(-c4ccccc4C#N)c3=N)Oc3ccc4ccccc4c32)c1", "note": "(stereo not given)", "activity change, negative = inhibition": "-83.3% (inactive)"}, {"compound": "Cc1ccc(Cl)cc1NS(=O)(=O)c1cc2c(cc1F)NC(=O)CC2", "Potency": "28.2 µM (active)"}, {"compound": "O=C(O)c1cccc(-n2cccc2)c1", "activity change, negative = inhibition": "-25.7% (inactive)"}, {"compound": "CC(C)(C)CNc1nc(C#N)nc(Nc2ccccc2)n1", "Potency": "12.7 µM (active)"}, {"compound": "COc1cccc(CNc2ccc([S+](=O)([O-])Nc3cc4ccccc4s3)cc2)c1O", "activity change, negative = inhibition": "-19.3% (inactive)"}, {"compound": "N#Cc1c(-c2ccc(F)cc2)no[n+]1[O-]", "Potency": "12.7 µM (active)"}, {"compound": "Cc1cccc(C[C@H](C(=O)O)N2C(=O)c3ccc(C(=O)O)cc3C2=O)c1", "activity change, negative = inhibition": "1.37% (inactive)"}, {"compound": "Cc1ccc(C)c(SC2=NS(=O)(=O)c3ccccc32)c1", "activity change, negative = inhibition": "19.8% (inactive)"}, {"compound": "O=C(c1ccc(-c2cc(O)c3ncccc3c2)cc1)N1CCNCC1", "activity change, negative = inhibition": "-28.4% (inactive)"}, {"compound": "COc1ccc(C2=Nn3c(nnc3-c3ccc(OC)c(OC)c3)SC2)c(OC)c1", "activity change, negative = inhibition": "-27.4% (inactive)"}, {"compound": "CCOC(=O)c1cccc(-n2cccc2/C=C2\\NC(=O)N(CC(=O)O)C2=O)c1", "activity change, negative = inhibition": "-15.9% (inactive)"}, {"compound": "CC(=O)c1ccc(N2CCN(C(=O)c3ccc4c(c3)CC(=O)N4)CC2)cc1", "activity change, negative = inhibition": "-32.7% (inactive)"}, {"compound": "N=c1c2c(ncn1-c1ccccc1)Oc1ccc3ccccc3c1C2c1ccc2c(c1)CCO2", "note": "(stereo not given)", "Potency": "7.08 µM (active)"}, {"compound": "CN(Cc1ccco1)c1ncnc2ccc(-c3cccnc3)cc12", "activity change, negative = inhibition": "-45.2% (inactive)"}, {"compound": "Cc1cccc(C)c1-n1c(SCC(=O)NCCCCCC(=O)O)nnc1-c1cccc([S+](=O)([O-])N2CCCC2)c1", "activity change, negative = inhibition": "30.3% (inactive)"}, {"compound": "Cc1ccnc(NC(=S)N2CCN(c3ccc(N)cc3)CC2)c1", "activity change, negative = inhibition": "-0.336% (inactive)"}, {"compound": "CN(Cc1cccs1)c1ncnc2ccc(-c3ccc4cnn(C)c4c3)cc12", "activity change, negative = inhibition": "-0.545% (inactive)"}, {"compound": "O=C1Cc2cc(S(=O)(=O)N3CCN(c4ccc(C(F)(F)F)cc4)CC3)ccc2N1", "activity change, negative = inhibition": "-7% (inactive)"}, {"compound": "O=C(Cc1ccc(Cl)c(Cl)c1)Nc1ccc(S(=O)(=O)Nc2cccc(C(=O)O)c2)cc1", "activity change, negative = inhibition": "-23% (inactive)"}, {"compound": "COc1ccc(OC)c(-c2nnc3n2N=C(c2ccc(OC)c(OCC4CC4)c2)CS3)c1", "activity change, negative = inhibition": "-8.11% (inactive)"}, {"compound": "Cn1nnnc1Sc1ncnc2scc(-c3cnc(N)nc3)c12", "activity change, negative = inhibition": "-5.06% (inactive)"}, {"compound": "Cc1cccc(Nc2nc(C#N)nc(NC3CCCC3)n2)c1", "Potency": "0.447 µM (active)"}, {"compound": "S=C(Nc1cc(Cl)ccn1)N1CCN(c2ccc3ccccc3n2)CC1", "Potency": "14.1 µM (active)"}, {"compound": "CN(C)CCCNc1ncnc2ccc(-c3ccc4c(c3)OCO4)cc12", "activity change, negative = inhibition": "110% (inactive)"}, {"compound": "O=C(NC1CCCc2c1cnn2-c1ccc(F)cc1F)c1ccc(C(=O)c2ccccc2)cc1", "note": "(stereo not given)", "activity change, negative = inhibition": "-30% (inactive)"}, {"compound": "O=C1CCCC2=C1C(c1[nH]ncc1Cl)NC(=S)N2", "note": "(stereo not given)", "activity change, negative = inhibition": "-13.9% (inactive)"}, {"compound": "N#Cc1nc(Nc2cccc(Br)c2)nc(NC2CCCC2)n1", "Potency": "10.1 µM (active)"}, {"compound": "CCOc1ccc(C(=O)Nc2ccc(-c3nc4ccccc4[nH]3)cc2)cc1", "activity change, negative = inhibition": "5.11% (inactive)"}, {"compound": "CCOC(=O)c1ccoc1-c1ccc2ncnc(NCc3ncc[nH]3)c2c1", "activity change, negative = inhibition": "-2.77% (inactive)"}, {"compound": "COc1ccc(C2Nc3ccccc3C(=O)N2Cc2ccccc2)cc1COc1ccc(NC(=O)c2ccccc2)cc1", "note": "(stereo not given)", "Potency": "1.59 µM (active)"}, {"compound": "Cc1cccc(S(=O)(=O)NC2CCN(C#N)C2)c1", "note": "(stereo not given)", "activity change, negative = inhibition": "-48.4% (inactive)"}]}, {"molecular_target": "Aldehyde dehydrogenase, mitochondrial (Homo sapiens) (UniProt P05091)", "assay": "qHTS for Inhibitors of the Aldehyde Dehydrogenase Family (ALDH2) Primary screen (AID 2061308); also: nearly all actives have a fitted effect of over 55% in size; also: potency is read from the fitted curve at half-maximal effect;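 as to activity change, negative = inhibition: plate controls were vehicle for no effect and reference inhibitor for full effect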", "details": "ALDH2 enzyme inhibition qHTS, 1536-well; series mostly up to 56 µM; activity change, negative = inhibition: at the top concentration", "values": [{"compound": "COc1ccc(C2Nc3ccccc3C(=O)N2Cc2ccccc2C(F)(F)F)cc1COc1ccc(NC(C)=O)cc1", "note": "(stereo not given)", "activity change, negative = inhibition": "-10.3% (inactive)"}, {"compound": "COc1ccc(C2Nc3ccccc3C(=O)N2Cc2cccc(C(F)(F)F)c2)cc1COc1ccc(NC(C)=O)cc1", "note": "(stereo not given)", "activity change, negative = inhibition": "-12% (inactive)"}, {"compound": "COc1ccc(C2=Nn3c(nnc3-c3ccccc3C)SC2)cc1", "activity change, negative = inhibition": "3.23% (inactive)"}, {"compound": "CNc1oc(-c2cccc(-c3ccccc3)c2)nc1C#N", "activity change, negative = inhibition": "-2.94% (inactive)"}, {"compound": "O=C(O)c1cccc(-c2noc(-c3cccc(Cl)c3)n2)c1", "Potency": "inactive"}, {"compound": "O=[N+]([O-])c1ccc(CNc2ccc([S+](=O)([O-])Nc3nccs3)cc2)c(O)c1", "activity change, negative = inhibition": "-5.69% (inactive)"}, {"compound": "Nc1nnc(-c2cccc3ccccc23)o1", "activity change, negative = inhibition": "9.96% (inactive)"}, {"compound": "O=C1c2ccccc2C(=O)N1c1ncccc1O", "activity change, negative = inhibition": "-13.7% (inactive)"}, {"compound": "O=C(Nc1ccc2c(c1)CCC2)Nc1nnc(-c2ccncc2)s1", "activity change, negative = inhibition": "13.8% (inactive)"}, {"compound": "COc1cccc(C2c3c(ncn(-c4ccccc4C#N)c3=N)Oc3ccc4ccccc4c32)c1", "note": "(stereo not given)", "activity change, negative = inhibition": "0.361% (inactive)"}, {"compound": "Cc1ccc(Cl)cc1NS(=O)(=O)c1cc2c(cc1F)NC(=O)CC2", "activity change, negative = inhibition": "-9.03% (inactive)"}, {"compound": "O=C(O)c1cccc(-n2cccc2)c1", "activity change, negative = inhibition": "5.59% (inactive)"}, {"compound": "CC(C)(C)CNc1nc(C#N)nc(Nc2ccccc2)n1", "activity change, negative = inhibition": "3.17% (inactive)"}, {"compound": "COc1cccc(CNc2ccc([S+](=O)([O-])Nc3cc4ccccc4s3)cc2)c1O", "activity change, negative = inhibition": "-6.65% (inactive)"}, {"compound": "N#Cc1c(-c2ccc(F)cc2)no[n+]1[O-]", "activity change, negative = inhibition": "-9.92% (inactive)"}, {"compound": "Cc1cccc(C[C@H](C(=O)O)N2C(=O)c3ccc(C(=O)O)cc3C2=O)c1", "activity change, negative = inhibition": "-4.91% (inactive)"}, {"compound": "Cc1ccc(C)c(SC2=NS(=O)(=O)c3ccccc32)c1", "activity change, negative = inhibition": "8.39% (inactive)"}, {"compound": "O=C(c1ccc(-c2cc(O)c3ncccc3c2)cc1)N1CCNCC1", "activity change, negative = inhibition": "7.91% (inactive)"}, {"compound": "COc1ccc(C2=Nn3c(nnc3-c3ccc(OC)c(OC)c3)SC2)c(OC)c1", "activity change, negative = inhibition": "8.65% (inactive)"}, {"compound": "CCOC(=O)c1cccc(-n2cccc2/C=C2\\NC(=O)N(CC(=O)O)C2=O)c1", "activity change, negative = inhibition": "-10.5% (inactive)"}, {"compound": "CC(=O)c1ccc(N2CCN(C(=O)c3ccc4c(c3)CC(=O)N4)CC2)cc1", "activity change, negative = inhibition": "-0.8% (inactive)"}, {"compound": "N=c1c2c(ncn1-c1ccccc1)Oc1ccc3ccccc3c1C2c1ccc2c(c1)CCO2", "note": "(stereo not given)", "activity change, negative = inhibition": "44.4% (inactive)"}, {"compound": "CN(Cc1ccco1)c1ncnc2ccc(-c3cccnc3)cc12", "activity change, negative = inhibition": "15.8% (inactive)"}, {"compound": "Cc1cccc(C)c1-n1c(SCC(=O)NCCCCCC(=O)O)nnc1-c1cccc([S+](=O)([O-])N2CCCC2)c1", "activity change, negative = inhibition": "5.52% (inactive)"}, {"compound": "Cc1ccnc(NC(=S)N2CCN(c3ccc(N)cc3)CC2)c1", "activity change, negative = inhibition": "2.11% (inactive)"}, {"compound": "CN(Cc1cccs1)c1ncnc2ccc(-c3ccc4cnn(C)c4c3)cc12", "activity change, negative = inhibition": "-9.04% (inactive)"}, {"compound": "O=C1Cc2cc(S(=O)(=O)N3CCN(c4ccc(C(F)(F)F)cc4)CC3)ccc2N1", "activity change, negative = inhibition": "-12.6% [at 114 µM] (inactive)"}, {"compound": "O=C(Cc1ccc(Cl)c(Cl)c1)Nc1ccc(S(=O)(=O)Nc2cccc(C(=O)O)c2)cc1", "activity change, negative = inhibition": "4.4% (inactive)"}, {"compound": "COc1ccc(OC)c(-c2nnc3n2N=C(c2ccc(OC)c(OCC4CC4)c2)CS3)c1", "activity change, negative = inhibition": "2.68% (inactive)"}, {"compound": "Cn1nnnc1Sc1ncnc2scc(-c3cnc(N)nc3)c12", "activity change, negative = inhibition": "2.33% (inactive)"}, {"compound": "Cc1cccc(Nc2nc(C#N)nc(NC3CCCC3)n2)c1", "activity change, negative = inhibition": "-10.7% (inactive)"}, {"compound": "S=C(Nc1cc(Cl)ccn1)N1CCN(c2ccc3ccccc3n2)CC1", "Potency": "1.58 µM (active)"}, {"compound": "CN(C)CCCNc1ncnc2ccc(-c3ccc4c(c3)OCO4)cc12", "activity change, negative = inhibition": "2.24% (inactive)"}, {"compound": "O=C(NC1CCCc2c1cnn2-c1ccc(F)cc1F)c1ccc(C(=O)c2ccccc2)cc1", "note": "(stereo not given)", "activity change, negative = inhibition": "3.67% (inactive)"}, {"compound": "O=C1CCCC2=C1C(c1[nH]ncc1Cl)NC(=S)N2", "note": "(stereo not given)", "activity change, negative = inhibition": "-10.3% (inactive)"}, {"compound": "N#Cc1nc(Nc2cccc(Br)c2)nc(NC2CCCC2)n1", "activity change, negative = inhibition": "-7.48% (inactive)"}, {"compound": "CCOc1ccc(C(=O)Nc2ccc(-c3nc4ccccc4[nH]3)cc2)cc1", "activity change, negative = inhibition": "3.13% (inactive)"}, {"compound": "CCOC(=O)c1ccoc1-c1ccc2ncnc(NCc3ncc[nH]3)c2c1", "activity change, negative = inhibition": "5.9% (inactive)"}, {"compound": "COc1ccc(C2Nc3ccccc3C(=O)N2Cc2ccccc2)cc1COc1ccc(NC(=O)c2ccccc2)cc1", "note": "(stereo not given)", "activity change, negative = inhibition": "-5.15% (inactive)"}, {"compound": "Cc1cccc(S(=O)(=O)NC2CCN(C#N)C2)c1", "note": "(stereo not given)", "activity change, negative = inhibition": "7.54% (inactive)"}]}]}
